Assay results: PubChem BioAssay (NCATS)
Records with an inconclusive call do not appear. Values without a mark were called inactive. Active and inactive are the calls of the source. Calls follow the shape of the dose curve; as a rule, active = well fitted cell-killing curve with a large enough effect; inconclusive = small, poorly fitted or top-dose-only effect; inactive = flat fitted curve, though single readings scatter.

Test: qHTS of pediatric cancer cell lines to identify multiple opportunities for drug repurposing: Primary screen for U-2 OS cells (AID 1347096); also: nearly all actives have a fitted effect of over 50% in size
Conditions: U-2 OS viability, CellTiter-Glo luminescence, 48 h; series mostly up to 46 µM; activity change, negative = cytotoxic: at the top concentration
Excerpt: Drug repurposing or repositioning has been offered as a strategy for drug development in oncology programs. This approach has special potential for childhood cancers and other rare or orphan diseases, where the expected return on new drug development has been a disincentive to pharmaceuticals.
In this project we exploit the poly-pharmacology of drugs to discover new indications via phenotypic screening of a panel of 19 well-characterized cell lines derived from solid tumors seen in children and adolescents. The goal is to identify approved drugs with previously unrecognized anticancer properties that has the potential to reveal new mechanisms and biological processes involved in carcinogenesis or drug resistance. We employed a titration-based paradigm (quantitative high-throughput screening or qHTS), where all compounds were tested at multiple concentrations for their effect on cell viability. Concentration-response curves (CRCs) were derived directly from the primary screen, and both potency and efficacy values were used to identify compounds with robust bioactivity profiles. We screened the NIH Chemical Genomics Center (NCGC) Pharmaceutical Collection (NPC) and Mechanism Interrogation Plate (MIPE) small molecule collections of approved and investigational compounds against these cell lines; and measured metabolically active cells after 48 hours of compound treatment as a proxy for cell viability.
Assay Submitter: Nathalia J. Martinez, National Center for Advancing Translational Sciences, National Institutes of Health, Rockville, MD, USA; email: natalia.martinez@nih.gov
[1] Shen, M et al. Quantitative high-throughput phenotypic screening of pediatric cancer cell lines identifies multiple opportunities for drug repurposing. Oncotarget 2017 Dec 19;9(4):4758-4772. PMID 29435139.
The cells were obtained from University of North Carolina (UNC), Pediatric Preclinical Testing Program (PPT), and Coriell Institute (CI).
qHTS cell viability assay:
Cells were assayed in growth media at a density of 500-1,000 cells/well. Five microliters of cells were dispensed into 1,536-well, white, solid-bottom, TC-treated plates (Greiner Bio One) using a multidrop dispenser and incubated at 37 degrees C, 5% CO2, under a humidified atmosphere for 5 hours. Twenty-three nanoliters of compounds and controls (neutral control DMSO or positive control bortezomib at final concentration of 2.3 µM) were subsequently transferred by Kalypsys pintool. For primary screens, the MIPE collection was tested at 11-point dilutions (final concentrations range from 0.78 nM to 46 µM) and the NPC collection at 8-point dilutions (final concentrations range from 0.59 nM to 46 µM). Compounds tested in follow-up screens were assayed at 11-point dilutions. Cells were incubated for 48 hours, followed by addition of 3 µL of CellTiter-Glo (Promega). After a 15 min incubation at room temperature, samples were analyzed for luminescence intensity using a ViewLux High-throughput CCD imager equipped with clear filters.
Potency is read from the fitted curve at half-maximal effect.

Structure (SMILES)	activity change, negative = cytotoxic	Potency
CC(O)CN1CCN(CC(=O)[O-])CCN(CC(=O)[O-])CCN(CC(=O)[O-])CC1.[Gd+3] (stereo not given)	9.64%	–
Cc1ccc(Cl)c(O)c1	12.6%	–
Cc1ccccc1-n1c(Cn2ncc3c(N)ncnc32)nc2cccc(C)c2c1=O	-1.73%	–
CC1(C)CC/C(=C/c2ccc(Cl)cc2)C1(O)Cn1cncn1 (stereo not given)	-16.2% [at 92.7 µM]	–
Cc1ccccc1-n1c(Cn2cnc3c(N)ncnc32)nc2cccc(C)c2c1=O	–	14.8 µM (active)
COc1nn(CSP(=S)(OC)OC)c(=O)s1	-17.6% [at 92.7 µM]	–
COC(=O)[C@@H](N)CCCN=C(N)N[N+](=O)[O-]	15.6%	–
CC(=O)Nc1ccc(OC[C@](C)(O)C(=O)Nc2ccc([N+](=O)[O-])c(C(F)(F)F)c2)cc1	6.08%	–
O=[N+]([O-])c1ncc[nH]1	-3.29%	–
COCCOCCO	13.9% [at 92.7 µM]	–
CC(C)(C)C(O)C(Oc1ccc(Cl)cc1)n1cncn1 (stereo not given)	-5.7% [at 92.7 µM]	–
c1cc2ccc3cccc4ccc(c1)c2c34	8.61% [at 92.7 µM]	–
CC1(N2CCC(n3c([C@@H]4CCCNC4)nc4ccccc43)CC2)CCCCCCC1	-14.4%	–
O=[N+]([O-])c1ccc([As](=O)(O)O)cc1	8.68%	–
Cc1[nH]nc2ccc(-c3cncc(OC[C@@H](N)Cc4c[nH]c5ccccc45)c3)cc12	4.56%	–
COc1ccc(N(C(=O)Oc2c(C)cccc2C)c2ccnc(Nc3ccc(N4CCN(C)CC4)cc3)n2)c(OC)c1	-19.7%	–
C[C@H]([C@H](O)CCC(C)(C)O)[C@H]1CC[C@@]2(O)C3=CC(=O)[C@@H]4C[C@@H](O)[C@@H](O)C[C@]4(C)[C@@H]3CC[C@]12C	9.99%	–
CCC(=O)O[C@@H]1C=C2CCC3C(CCC4(C)C3CC[C@@H]4OC(=O)CC)C2CC1 (stereo not given in full)	0.701%	–
C[C@](O)(COc1ccc(C#N)cc1)C(=O)Nc1ccc(C#N)c(C(F)(F)F)c1	-19.9%	–
CCO/N=C(\CC)C1=C(O)CC(c2c(C)cc(C)cc2C)CC1=O (stereo not given)	8.93% [at 92.7 µM]	–

Structure (SMILES)	activity change, negative = cytotoxic	Potency
COC(C)(C)CCCC(C)C/C=C/C(C)=C/C(=O)OC(C)C (stereo not given)	4.68%	–
Oc1ccc2c3c1O[C@H]1[C@@H](O)C=C[C@H]4[C@@H](C2)NCC[C@@]341	0.155% [at 92.7 µM]	–
CC(C)N[C@@H]1CCn2c(=O)[nH]c3cccc(c32)[C@@H]1O	–	11.8 µM (active)
C[C@]12COC(=O)C[C@@H]1CC[C@@H]1[C@H]2CC[C@@]2(C)[C@H]1CC[C@]2(C)O	7.81%	–
CC1=NN=C(c2ccc(N)cc2)c2cc3c(cc2C1)OCO3	13.6%	–
COc1cc2cc(c1Cl)N(C)C(=O)C[C@H](OC(=O)C(C)C)[C@]1(C)O[C@H]1[C@H](C)[C@@H]1C[C@@](O)(NC(=O)O1)[C@H](OC)C=CC=C(C)C2	-25.3%	–
CSCC[C@@H](NC(=O)[C@@H](Cc1ccccc1)NC(=O)CNC(=O)CNC(=O)[C@@H](N)Cc1ccc(O)cc1)C(=O)O	16.5%	–
CCCCC(CC)COC(=O)c1ccccc1C(=O)OCC(CC)CCCC (stereo not given)	14% [at 92.7 µM]	–
CC(=O)N(C)c1cccc(-c2ccnc3c(C(=O)c4cccs4)cnn23)c1	-3.16%	–
O=[N+]([O-])/N=C1\NCCN1Cc1ccc(Cl)nc1	0.484%	–
CCOCCOC(C)=O	11.2% [at 92.7 µM]	–
O=S(=O)(O)C(F)(F)C(F)(F)C(F)(F)C(F)(F)F	12.1% [at 92.7 µM]	–
CCCCOC(=O)c1ccccc1C(=O)OCc1ccccc1	6.79% [at 92.7 µM]	–
CC(C)Oc1cccc(NC(=O)c2ccccc2C(F)(F)F)c1	-25.6% [at 92.7 µM]	–
C[C@]12CC[C@H]3[C@@H](CCC4=CC(=O)CC[C@@]43C)[C@H]1CC[C@H]2O	-0.0077%	–
C=C[C@@H]1CN2CCC1C[C@@H]2[C@@H](O)c1ccnc2ccccc12 (stereo not given in full)	4.05%	–
CC(=Cc1csc(C)n1)[C@@H]1C[C@H]2O[C@@H]2CCC[C@H](C)[C@@H](O)[C@@H](C)C(=O)C(C)(C)[C@@H](O)CC(=O)O1	-9.47%	–
O=S(=O)(CC1CS1)c1ccc(Oc2ccccc2)cc1 (stereo not given)	7.81%	–
CCN(CC)C(=O)c1ccc(C2=CC3(CCNCC3)Oc3cccc(O)c32)cc1	8.34%	–
C[C@]12CC[C@H](O)CC1=CC[C@H]1[C@H]3CCC(=O)[C@@]3(C)CC[C@@H]12	-11.2%	–
